In PubChem BioAssay (NCATS):
Records with an inconclusive call do not appear. Active and inactive are the calls of the source. Calls come from the whole dose curve; as a rule, active = well fitted curve in the direction sought with a large enough effect; inconclusive = small, poorly fitted or top-dose-only effect, or another doubt; inactive = no such curve, though single readings can be large; an effect the other way counts as inactive or inconclusive.

Tests used:
[1] = HPAF-II 24hr Apoptosis Induction qHTS against the NCATS CANVASS Library (AID 1347356)
How it was run: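 HPAF-II cells (500/well) exposed to compounds in 11-point series for 24 h at 37 degrees C; caspase-3/7 activity read by Caspase-Glo luminescence after 15 min at room temperature. Doxorubicin titration as control.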

[2] = HEK293 18hr Apoptosis Induction qHTS against the NCATS CANVASS Library (AID 1347357)
How it was run: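 Caspase-Glo 3/7 luminescence (15 min, room temperature) measured apoptosis after an 18-hour, 37 degrees C exposure of HEK293 cells (500 cells/well) to compounds in 11 points.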

[3] = HPAF-II 12hr Apoptosis Induction qHTS against the NCATS CANVASS Library (AID 1347358)
How it was run: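 HPAF-II cells, 500/well in DMEM + 10% FBS, exposed 12 hours at 37 degrees C to compound (11-point). Caspase-Glo 3/7 added for 15 min at room temperature; luminescence reflects caspase-3/7 activity.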

[4] = HEK293 24hr Apoptosis Induction qHTS against the NCATS CANVASS Library (AID 1347359)
How it was run: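 HEK293 cells (500/well, DMEM + 10% FBS) were exposed to compounds in an 11-point series for 24 hours at 37 degrees C, then caspase-3/7 activity was read by Caspase-Glo DEVD luciferase luminescence after 15 min.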

[5] = HPAF-II 18hr Apoptosis Induction qHTS against the NCATS CANVASS Library (AID 1347360)
How it was run: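 Caspase-3/7 activation was measured with luminescent Caspase-Glo 3/7 reagent (15 min, RT) in HPAF-II cancer cells (500 cells/well). Before detection, cells had been treated for 18 h at 37 C with compounds (11 points).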

[6] = HEK293 12hr Apoptosis Induction qHTS against the NCATS CANVASS Library (AID 1347361)
How it was run: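 HEK293 cells (500/well, DMEM + 10% FBS) were exposed to natural products across an 11-point series for 12 hours at 37 degrees C. Caspase-3/7 activity was then measured with DEVD luciferase luminescence after 15 min at room temperature.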

[7] = 10-beta competent E. coli microbial cell viability qHTS against the NCATS CANVASS Library (AID 1347376); note: series mostly up to about 46 µM
How it was run: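 10-beta competent E. coli (0.2 OD) were exposed overnight at 37C to compounds in an 11-point series. Viability was read as ATP-dependent BacTiter-Glo luminescence after 20 min at room temperature.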

[8] = DH5-alpha competent E. coli microbial cell viability qHTS against the NCATS CANVASS Library (AID 1347377); conditions: outcome: dose series up to 46.1 µM unless noted
How it was run: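 DH5-alpha E. coli suspension was exposed to an 11-point compound series overnight at 37 °C. Viable cells quantified by ATP luminescence (BacTiter-Glo) after 20 min at room temperature.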

[9] = Inflammasome Signaling qHTS Counterscreen: IL-1-beta AlphaLISA counterscreen against the NCATS CANVASS Library (AID 1347381);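 note: cell-free check with purified IL-1β in medium and no THP-1 cells; series mostly up to about 57 µM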
How it was run: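 Cell-free interference check: compounds added to medium spiked with 4 pg purified IL-1β. Anti-IL-1β acceptor beads (6 ug/mL) with 0.6 nM biotinylated antibody added for 1 h at RT, then streptavidin donor beads (24 ug/mL) for 30 min in the dark. AlphaLISA read at 680/615 nm.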

[10] = Cytotoxicity qHTS for assessment of Hepg2 cells membrane integrity screened against the NCATS CANVASS Library (AID 1347387)
How it was run: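 HepG2 cells (2000/well) attached overnight, then exposed 5 hr at 37C to compounds in an 11-point series (0.59 nM - 46 uM final). LDH release from damaged membranes read fluorometrically (CytoTox-ONE; 560/590 nm) after 10 min at room temperature.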

[11] = qHTS for activators of dead-cell proteases activity screened against the NCATS CANVASS Library (AID 1347392);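 note: luminescence from protease leaking out of membrane-damaged cells cleaving impermeant substrate; rising signal means more cytotoxicity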
How it was run: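 HepG2 cells (2000/well) attached 18 h at 37C, then exposed 5 h to compounds (11-point qHTS). Dead-cell protease activity read as luminescence from cell-impermeant AAF-aminoluciferin substrate after 15 min at room temperature.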

[12] = Redox Reaction Profiling qHTS: Assay Interference Panel against the NCATS CANVASS Library (AID 1347401); note: potency is the fitted concentration of half-maximal effect
How it was run: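 Resazurin (5 uM) conversion to resorufin measured with 200 uM DTT in 50 mM HEPES pH 7.3, 50 mM NaCl. Compounds tested in 11-point qHTS series. Fluorescence (ex 525/em 598 nm) read before and after 15 min dark incubation.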

[13] = biological target: Luciferin 4-monooxygenase (Photinus pyralis) (UniProt P08659); test: Firefly luciferase counterscreen qHTS: Assay Interference Panel against the NCATS CANVASS Library (AID 1347363); note: series mostly up to about 57 µM
How it was run: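 Purified P. pyralis luciferase was added to compounds (11-point series) preincubated 15 min at room temperature with substrate containing 0.013 mM D-luciferin and 0.013 mM ATP; luminescence was read after 5 min.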

[14] = biological target: Glutathione peroxidase 1 (Homo sapiens) (UniProt P07203); test: Primary qHTS Assay for Inhibitors of Recombinant Selenoprotein Glutathione Peroxidase 1 (GPX1) (AID 1845191); note: nearly all actives have a fitted effect of over 65% in size
How it was run: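 Recombinant GPX1 (10 nM final) was preincubated with compound for 30 min at room temperature, then reacted with 1 mM GSH, 0.5 mM CHP, 0.5 mM NADPH and 100 nM glutathione reductase; NADPH fluorescence (340/450 nm) was read at 0 and 15 min.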

Measured: Potency

Luciferin 4-monooxygenase (Photinus pyralis), sequence (P08659 whole entry, looked up): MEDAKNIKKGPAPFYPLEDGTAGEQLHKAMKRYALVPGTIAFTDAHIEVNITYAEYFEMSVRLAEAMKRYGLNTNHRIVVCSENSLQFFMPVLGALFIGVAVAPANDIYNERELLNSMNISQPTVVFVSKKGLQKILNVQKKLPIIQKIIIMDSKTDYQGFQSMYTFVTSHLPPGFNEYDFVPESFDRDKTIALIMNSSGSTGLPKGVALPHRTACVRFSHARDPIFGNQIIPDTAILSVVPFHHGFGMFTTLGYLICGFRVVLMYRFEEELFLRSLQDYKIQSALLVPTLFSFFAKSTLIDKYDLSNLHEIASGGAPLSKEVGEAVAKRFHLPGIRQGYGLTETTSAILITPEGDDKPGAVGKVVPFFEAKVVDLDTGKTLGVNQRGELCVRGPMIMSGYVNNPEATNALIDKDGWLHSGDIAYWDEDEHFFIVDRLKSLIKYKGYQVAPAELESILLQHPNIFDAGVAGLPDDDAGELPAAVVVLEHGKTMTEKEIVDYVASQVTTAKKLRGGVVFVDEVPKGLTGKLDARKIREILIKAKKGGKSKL
Glutathione peroxidase 1 (Homo sapiens), sequence (P07203 whole entry, looked up): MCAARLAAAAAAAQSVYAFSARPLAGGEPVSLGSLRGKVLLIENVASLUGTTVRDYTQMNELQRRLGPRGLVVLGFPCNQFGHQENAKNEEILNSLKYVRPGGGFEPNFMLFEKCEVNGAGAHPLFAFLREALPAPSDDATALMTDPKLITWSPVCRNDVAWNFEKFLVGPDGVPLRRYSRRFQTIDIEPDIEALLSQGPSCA

COc1cc2oc3ccccc3c(=O)c2cc1OC
not listed: [13] | [14]
inactive: all other assays above

C/C(=C\[C@H](C)C(=O)/C=C/CC1CC(=O)NC(=O)C1)[C@@H]1OC(=O)CCCC/C=C/[C@H](O)[C@@H](O)[C@@H]1C
active: [12] 24.1 µM
not listed: [14]
inactive: all other assays above

COc1ccc([C@@H]2c3cc4c(cc3C(=O)[C@H](C)C2C)OCO4)cc1OC (stereo partly drawn)
not listed: [14]
inactive: all other assays above

C=C1C[C@H]2O[C@@H]3[C@@H]4[C@H](CC[C@@](C)(O)[C@@H]42)[C@H](C)COC3(C)[C@@H](OC(=O)CCCCCCC)CC1=O (stereo partly drawn)
not listed: [2] | [6] | [14]
inactive: all other assays above

C/C(=C\[C@H](C)C(=O)C[C@H](O)CC1CC(=O)NC(=O)C1)[C@@H]1OC(=O)CCCC/C=C/[C@@H](O)C[C@@H]1C
not listed: [14]
inactive: all other assays above

C=C[C@@](C)(O)CC[C@@H]1[C@@]2(C)CCCC(C)(C)[C@@H]2CC[C@@]1(C)O
not listed: [8]
inactive: all other assays above

COc1cc2c(cc1OC)[C@@H](c1ccc3c(c1)OCO3)C(C)[C@@H](C)C2=O (stereo partly drawn)
not listed: [14]
inactive: all other assays above
